Source: PMC5540273 (PLoS ONE, 2017)

Tests used:
Conditions in all cases: concentration: 1 μM,replicates: in singlicate; n = 1
[1] = system: JAK1(JH2domain-pseudokinase)
[2] = system: JAK2(JH1domain-catalytic)
[3] = system: JAK3(JH1domain-catalytic)
[4] = system: T1, JNK1
T1 construct: gene MAPK8

[5] = system: T2, JNK2
T2 construct: gene MAPK9

[6] = system: T3, JNK3
T3 construct: gene MAPK10

[7] = system: KIT-autoinhibited
[8] = system: KIT
[9] = system: LATS1
[10] = system: LATS2
[11] = system: LCK
[12] = system: LIMK1
[13] = system: LIMK2
[14] = system: T4, LKB1
T4 construct: gene STK11

[15] = system: T5, LOK
T5 construct: gene STK10

[16] = system: LRRK2
[17] = system: LTK
[18] = system: LYN
[19] = system: T6, LZK
T6 construct: gene MAP3K13

[20] = system: MAK
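Also: KINOMEscan kinase panel screen.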

SMILES | %Inh [1] [%] | %Inh [2] [%] | %Inh [3] [%] | %Inh [4] [%] | %Inh [5] [%] | %Inh [6] [%] | %Inh [7] [%] | %Inh [8] [%] | %Inh [9] [%] | %Inh [10] [%] | %Inh [11] [%] | %Inh [12] [%] | %Inh [13] [%] | %Inh [14] [%] | %Inh [15] [%] | %Inh [16] [%] | %Inh [17] [%] | %Inh [18] [%] | %Inh [19] [%] | %Inh [20] [%]
CN(c1ccccc1CNc1nc(Nc2ccc3c(c2)CC(=O)N3)ncc1C(F)(F)F)S(C)(=O)=O | 66 | 98.6 | 99.2 | 64 | 66 | 63 | 0 | 38 | 65 | 76 | 78 | 0 | 0 | 0 | 57 | 20 | 81 | 26 | 0 | 16
COc1cc2nccc(Nc3ccc(Oc4ccccc4)cc3)c2cc1OC.Cl [GI261656] | 0 | 100 | 0 | 4 | 10 | 0 | 0 | 79 | 0 | 9 | 99.2 | 0 | 14 | 13 | 0 | 0 | 0 | 71 | 5 | 1
COC(=O)Nc1nc2cc(Oc3ccc(NC(=O)Nc4cc(C(F)(F)F)ccc4Cl)cc3)ccc2[nH]1.Cl [GW697465] | 0 | 25 | 0 | 20 | 61 | 8 | 0 | 100 | 100 | 0 | 98.9 | 11 | 0 | 14 | 99.7 | 11 | 36 | 75 | 44 | 20
C[C@@H]1CCN(C(=O)N2CCCC2)C[C@@H]1N(C)c1ncnc2[nH]ccc12 | 31 | 100 | 99.6 | 14 | 8 | 3 | 23 | 0 | 0 | 10 | 41 | 0 | 0 | 0 | 0 | 0 | 100 | 0 | 22 | 14
Cl.Cl.NC[C@H](CC1CCCCC1)NC(=O)c1ccc(-c2ccnc3[nH]ccc23)s1 [GSK1581428] | 0 | 97.2 | 99.7 | 18 | 11 | 8 | 0 | 65 | 89 | 95.3 | 37 | 0 | 0 | 50 | 31 | 49 | 0 | 0 | 0 | 0
C[C@@H]1CNc2c(sc3ccc4nc(-c5ccc(O)cc5)ccc4c23)C(=O)N1 | 36 | 53 | 94.6 | 18 | 0 | 6 | 0 | 54 | 17 | 13 | 0 | 4 | 0 | 0 | 19 | 93.5 | 83 | 4 | 0 | 46
CCNCC(Cc1ccccc1)NC(=O)c1cc(Br)c(-c2ccnc3[nH]ccc23)s1.Cl.Cl (centres unmarked) [GSK1383280] | 0 | 82 | 87 | 33 | 10 | 1 | 0 | 50 | 43 | 82 | 11 | 21 | 23 | 0 | 0 | 0 | 0 | 0 | 0 | 44
CC(C(=O)NC1CCN(c2ccnc(Nc3ccc(F)cc3)n2)C1)c1ccc(Cl)cc1 (centres unmarked) [GSK1379713] | 0 | 7 | 0 | 2 | 0 | 0 | 0 | 10 | 0 | 0 | 22 | 0 | 0 | 0 | 0 | 14 | 0 | 0 | 0 | 12
CCCC(=O)Nc1n[nH]c2ncccc12 [SB-601436] | 4 | 18 | 0 | 20 | 6 | 1 | 0 | 0 | 40 | 0 | 14 | 0 | 0 | 0 | 3 | 0 | 4 | 0 | 0 | 7
COc1cc2ncn(-c3cc(OCC4CCCCC4)c(C(N)=O)s3)c2cc1OC [GSK204559] | 0 | 0 | 0 | 20 | 27 | 19 | 0 | 31 | 0 | 7 | 37 | 2 | 13 | 0 | 63 | 20 | 10 | 0 | 0 | 18
COc1cc2c(Nc3ccc(NC(=O)c4ccccc4)cc3)ncnc2cc1OCCCN1CCOCC1 [GSK301329] | 0 | 0 | 0 | 0 | 19 | 12 | 41 | 99.1 | 0 | 0 | 87 | 3 | 0 | 0 | 77 | 33 | 27 | 52 | 55 | 0
Cn1ccc2ncnc(Oc3ccc(NC(=O)Nc4cnn(C(C)(C)C)c4)c(Cl)c3)c21 | 0 | 11 | 15 | 2 | 10 | 0 | 35 | 99.8 | 100 | 2 | 71 | 1 | 8 | 9 | 99.9 | 0 | 12 | 71 | 0 | 0
C[C@@H](Oc1cc(-n2cnc3cc(-c4ccncc4)ccc32)sc1C(N)=O)c1ccccc1Cl [GSK479719] | 0 | 58 | 48 | 7 | 10 | 11 | 0 | 64 | 10 | 0 | 54 | 31 | 0 | 0 | 99.8 | 4 | 0 | 0 | 0 | 0
c1ccc(Oc2ccc(Nc3ccnc4ccc(-c5ccccn5)cc34)cc2)cc1 [GW407034] | 0 | 22 | 0 | 20 | 16 | 18 | 0 | 45 | 1 | 0 | 83 | 5 | 0 | 0 | 0 | 5 | 0 | 22 | 0 | 59
O=c1[nH]cc(-c2ccc(O)cc2)c2sc(-c3ccncc3)cc12 [GSK1033723] | 0 | 33 | 51 | 0 | 0 | 0 | 0 | 27 | 0 | 24 | 7 | 0 | 23 | 13 | 0 | 0 | 0 | 0 | 4 | 31
COC(=O)c1cccc(NC(=O)NC2CCN(c3ccnc(Nc4cc(OC)c(OC)c(OC)c4)n3)C2)c1 (centres unmarked) [GSK1379767] | 13 | 82 | 0 | 16 | 20 | 28 | 0 | 77 | 0 | 17 | 7 | 0 | 35 | 0 | 45 | 0 | 83 | 0 | 54 | 36
C[C@@H](Oc1cc(-n2cnc3cc(-c4cnn(C)c4)ccc32)sc1C(N)=O)c1ccccc1Cl [GSK580432] | 0 | 86 | 96.9 | 0 | 31 | 16 | 0 | 96.4 | 0 | 2 | 94.8 | 0 | 0 | 57 | 99.9 | 68 | 25 | 38 | 0 | 0

SMILES | %Inh [1] [%] | %Inh [2] [%] | %Inh [3] [%] | %Inh [4] [%] | %Inh [5] [%] | %Inh [6] [%] | %Inh [7] [%] | %Inh [8] [%] | %Inh [9] [%] | %Inh [10] [%] | %Inh [11] [%] | %Inh [12] [%] | %Inh [13] [%] | %Inh [14] [%] | %Inh [15] [%] | %Inh [16] [%] | %Inh [17] [%] | %Inh [18] [%] | %Inh [19] [%] | %Inh [20] [%]
NC(=O)c1ccc(-c2cc3ncnc(SCC(=O)O)c3s2)cc1 | 50 | 0 | 22 | 22 | 0 | 0 | 22 | 68 | 0 | 0 | 2 | 0 | 21 | 18 | 0 | 11 | 0 | 23 | 2 | 45
Cc1n[nH]c2cc(Nc3ccnc(Nc4cccc(CN5CCOCC5)c4)n3)ccc12 [GW682569] | 98.8 | 99.4 | 79 | 96.2 | 58 | 85 | 28 | 97.7 | 0 | 0 | 71 | 9 | 5 | 17 | 0 | 0 | 1 | 25 | 31 | 20
O=C(Nc1n[nH]c2cc(-c3ccco3)ccc12)C1CC1 [SB-737447] | 63 | 27 | 30 | 38 | 17 | 32 | 7 | 23 | 0 | 10 | 3 | 0 | 0 | 0 | 3 | 0 | 0 | 0 | 0 | 4
COc1ccc(Nc2nccc(N3CCC(NC(=O)c4cccc(C#N)c4)C3)n2)cc1 (centres unmarked) [GSK1379730] | 0 | 12 | 0 | 15 | 16 | 10 | 0 | 0 | 0 | 0 | 23 | 0 | 0 | 2 | 0 | 31 | 0 | 0 | 0 | 26
Cn1ccc2ncnc(Oc3ccc(NC(=O)Nc4ccnc(C(F)(F)F)c4)c(Cl)c3)c21 | 1 | 0 | 2 | 0 | 0 | 0 | 22 | 99.8 | 11 | 0 | 0 | 16 | 0 | 8 | 94 | 0 | 100 | 6 | 7 | 5
CC(=O)Nc1ccc(-c2cc3ncnc(SCC(=O)O)c3s2)cc1 | 7 | 0 | 17 | 7 | 0 | 0 | 26 | 79 | 0 | 20 | 1 | 0 | 0 | 0 | 5 | 0 | 0 | 9 | 0 | 52
Cc1nnc(-c2ccc3occ(-c4ccc(S(C)=O)cc4)c3n2)o1 (centres unmarked) | 0 | 0 | 0 | 0 | 0 | 0 | 0 | 0 | 0 | 0 | 0 | 0 | 0 | 3 | 0 | 0 | 0 | 0 | 0 | 0
Cn1cc(-c2cccc3c(N)c(C(N)=O)nnc23)cn1 | 61 | 32 | 38 | 14 | 5 | 8 | 16 | 5 | 3 | 0 | 5 | 2 | 7 | 0 | 15 | 57 | 29 | 12 | 0 | 0
CN(c1ccc2c(c1)nc(NCc1ccc(F)cc1)n2C)c1ccnc(Nc2ccc(CS(C)(=O)=O)cc2)n1.Cl [GW813244] | 56 | 54 | 100 | 42 | 39 | 0 | 69 | 99.9 | 10 | 0 | 67 | 33 | 0 | 29 | 99.5 | 0 | 48 | 68 | 0 | 2
COC(=O)c1cccc(NC(=O)NC2CCN(c3ccnc(NCc4ccc(F)cc4)n3)CC2)c1 [GSK1379860] | 0 | 6 | 0 | 7 | 23 | 3 | 0 | 7 | 0 | 0 | 4 | 4 | 0 | 0 | 0 | 8 | 0 | 0 | 0 | 28
O=C(Nc1ccccc1)c1cccc(Oc2ccc3nccn3n2)c1 | 10 | 10 | 6 | 8 | 1 | 6 | 8 | 98.4 | 0 | 91.6 | 13 | 12 | 23 | 0 | 7 | 0 | 20 | 4 | 0 | 32
O=C(Nc1cccc(Oc2ccc3nccn3n2)c1)Nc1cccc(C(F)(F)F)c1 | 0 | 9 | 25 | 0 | 0 | 0 | 68 | 100 | 0 | 0 | 71 | 0 | 25 | 0 | 64 | 21 | 0 | 42 | 0 | 38
Cl.c1ccc(Oc2ccc(Nc3ccnc4cc(-c5ccc(CN6CCNCC6)o5)ccc34)cc2)nc1 [GW567142] | 17 | 100 | 0 | 0 | 3 | 0 | 10 | 87 | 0 | 0 | 82 | 0 | 0 | 0 | 54 | 4 | 0 | 4 | 7 | 21
COc1cccc(CNC(=O)NC2CCN(c3ccnc(Nc4cc(OC)c(OC)c(OC)c4)n3)C2)c1 (centres unmarked) [GSK1379765] | 11 | 89 | 0 | 29 | 9 | 25 | 0 | 60 | 0 | 5 | 34 | 9 | 82 | 0 | 49 | 0 | 78 | 0 | 32 | 31
Cn1ccc2ncnc(Oc3ccc(NC(=O)Nc4cccc(C(F)(F)F)c4)c(F)c3)c21 | 7 | 6 | 29 | 11 | 0 | 0 | 75 | 100 | 15 | 0 | 75 | 0 | 2 | 0 | 99.9 | 31 | 84 | 24 | 0 | 27
CCn1c(-c2nonc2N)nc2cncc(CNC3CCNCC3)c21.Cl [SB-747651] | 0 | 19 | 0 | 25 | 6 | 3 | 0 | 0 | 0 | 53 | 0 | 14 | 13 | 0 | 0 | 43 | 25 | 0 | 8 | 29
OCCn1cc(-c2cnc3nnn(Cc4ccc5ncccc5c4)c3n2)cn1 | 10 | 0 | 0 | 10 | 0 | 0 | 0 | 0 | 0 | 24 | 0 | 0 | 0 | 3 | 18 | 0 | 8 | 0 | 0 | 0
